Assays:
Experiment in all cases: PBM binding z-score (relative to random genomic background probes); higher = stronger binding; sequences stand for … in GC…GCGATTGACAGCGTAGAATGAAGG
[1] = tested on: FXR:RXRa (NR concentration 270 nM, RXRa partner concentration 90 nM)
Procedure, shortened: (§1)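 Each nuclear receptor dimer, without ligand, was incubated for 1 h on custom Agilent 4×180K protein-binding microarrays. Binding was detected with antibodies against each partner (one per run), and scanned fluorescence was regression-normalized. The binding z-scores are referenced to random human genomic background probes.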

[2] = tested on: LXRa:RXRa (NR concentration 270 nM, RXRa partner concentration 90 nM)
Procedure, shortened: as §1

[3] = tested on: LXRa homodimer (NR concentration 270 nM)
Procedure, shortened: as §1

[4] = tested on: LXRb:RXRa (NR concentration 270 nM, RXRa partner concentration 90 nM)
Procedure, shortened: as §1

[5] = tested on: LXRb homodimer (NR concentration 270 nM)
Procedure, shortened: as §1

[6] = tested on: PPARa:RXRa (NR concentration 270 nM, RXRa partner concentration 90 nM)
Procedure, shortened: as §1

[7] = tested on: PPARg:RXRa (NR concentration 180 nM, RXRa partner concentration 90 nM)
Procedure, shortened: as §1

[8] = tested on: PPARg:RXRa 270nM:90nM, anti-RXR (NR concentration 270 nM, RXRa partner concentration 90 nM)
Procedure, shortened: as §1

[9] = tested on: PPARg:RXRa 30nM:10nM, anti-RXR (NR concentration 30 nM, RXRa partner concentration 10 nM)
Procedure, shortened: as §1

[10] = tested on: PPARg:RXRa 90nM:30nM, anti-RXR (NR concentration 90 nM, RXRa partner concentration 30 nM)
Procedure, shortened: as §1

[11] = tested on: PPARg:RXRa DBDmut IVT, anti-RXR (DBD mutation: RXRa K156A/R161A, NR concentration 270 nM, RXRa partner concentration 90 nM)
Procedure, shortened: as §1

[12] = tested on: PPARg:RXRa IVT, anti-PPARg (NR concentration 270 nM, RXRa partner concentration 90 nM)
Procedure, shortened: as §1

[13] = tested on: PPARg DBDmut:RXRa IVT, anti-PPARg (DBD mutation: PPARg1 K132A/R137A, NR concentration 270 nM, RXRa partner concentration 90 nM)
Procedure, shortened: as §1

[14] = tested on: PPARg DBDmut IVT, anti-PPARg (DBD mutation: PPARg1 K132A/R137A, NR concentration 270 nM)
Procedure, shortened: as §1

[15] = tested on: PPARg homodimer (NR concentration 180 nM)
Procedure, shortened: as §1

[16] = tested on: PXR:RXRa (NR concentration 270 nM, RXRa partner concentration 90 nM)
Procedure, shortened: as §1

[17] = tested on: PXR homodimer (NR concentration 270 nM)
Procedure, shortened: as §1

[18] = tested on: RARa:RXR (NR concentration 270 nM, RXRa partner concentration 90 nM)
Procedure, shortened: as §1

[19] = tested on: RARa homodimer (NR concentration 270 nM)
Procedure, shortened: as §1

Row | Sequence | PBM binding z-score [1] | PBM binding z-score [2] | PBM binding z-score [3] | PBM binding z-score [4] | PBM binding z-score [5] | PBM binding z-score [6] | PBM binding z-score [7] | PBM binding z-score [8] | PBM binding z-score [9] | PBM binding z-score [10] | PBM binding z-score [11] | PBM binding z-score [12] | PBM binding z-score [13] | PBM binding z-score [14] | PBM binding z-score [15] | PBM binding z-score [16] | PBM binding z-score [17] | PBM binding z-score [18] | PBM binding z-score [19]
1 | CTCGAAAGGTCAGTTGAGGTGAGTATACGGATAA | 6.96 | 5.84 | 1.79 | 4.51 | 2.26 | 5.5 | 4.89 | 5.13 | 1.86 | 4.15 | 2.81 | 3.53 | 0.544 | 1.62 | 5.81 | 5.79 | 0.639 | 5.08 | 3.41
2 | CCTACTGGGCCAAAAATGTCATTGATGCCGATAA | -0.451 | -0.771 | -0.332 | -0.343 | -0.655 | 0.13 | 0.537 | 0.911 | -0.0652 | 0.391 | 2.92 | 2.47 | -0.355 | -0.43 | -0.472 | -0.383 | -0.24 | -0.612 | 0.0407
3 | CAGCCTAGGTGAGGGCCAGTATAGGAGGAACGTT | -0.516 | -0.622 | -0.626 | -0.617 | -1.21 | -0.243 | 0.16 | -0.421 | -0.568 | -0.607 | 0.681 | 0.776 | -0.889 | -1.52 | -0.00134 | -0.652 | -0.633 | -0.402 | -0.758
4 | CGTCCAAGGTCAACGCTAGGTCAGTGAAAGCATT | 7.34 | 5.95 | 2.69 | 4.66 | 0.677 | 5.71 | 5.29 | 5.4 | 2.18 | 3.94 | 3.48 | 4.66 | -0.0404 | 0.201 | 6.46 | 5.11 | 1.66 | 6.35 | 2.52
5 | CGTCAAAGTTCTAGGTAACGTAACAGAAAGCAGC | -0.164 | -0.199 | 0.179 | 0.0595 | -0.169 | 0.259 | 0.641 | 0.228 | -0.178 | 0.017 | 1.41 | 1.83 | 0.454 | 0.457 | 0.283 | -0.00995 | -0.093 | 0.103 | 0.866
6 | CCGACTGGGCCATTCAGAGGTCATTGATCATATG | 2.92 | 4.38 | 6.59 | 3.54 | -0.323 | 3.44 | 1.4 | 2.29 | 0.268 | 1.42 | 3.29 | 2.53 | -0.872 | -0.8 | 3.14 | 4.88 | 2.75 | 4.62 | -0.131
7 | CGTCGGAGGACAGAAGGTCAGAGCTGTCCGCTTT | 1.32 | 1.68 | 0.0253 | 1.19 | -1.11 | 1.85 | -0.101 | 1.07 | -0.708 | 0.0661 | 0.0146 | 0.25 | -1.84 | -2.14 | 1.33 | 1.48 | -0.228 | 1.84 | 0.257
8 | CCTTACCGGTCAAGGTTATAGCACGGGTGGTACG | 1.7 | 1.88 | 0.946 | 1.05 | 0.381 | 1.83 | 0.758 | 0.908 | -0.303 | 0.282 | -0.499 | 0.825 | -0.737 | -0.375 | 1.58 | 1.16 | 0.299 | 1.3 | 0.889
9 | CCTACTGGGCCAAAGGTCCTTGATTCCAATGCTC | -0.0555 | -0.225 | -0.404 | 0.0817 | -0.832 | 3.84 | 8.78 | 8.68 | 8.07 | 8.91 | 5.03 | 5.07 | -0.487 | -1.06 | 0.826 | -0.225 | -0.792 | 0.089 | -0.831
10 | TTTCCAAGGTGAAAGGTCGTTGATGCACGCCTTG | 3.56 | 3.59 | 0.323 | 2.79 | 0.0398 | 5.37 | 7.96 | 7.33 | 6.06 | 7.82 | 2.51 | 4.72 | 0.923 | 0.85 | 1.64 | 4.23 | 0.161 | 5.56 | -0.0268
11 | TTACCAAGGTGAAAGGTCGTTGAAGCACGCCTTG | 4.16 | 3.41 | 0.16 | 2.97 | -0.616 | 5.82 | 9.24 | 8.52 | 7.08 | 9.79 | 2.63 | 5.39 | 0.668 | -0.186 | 1.84 | 4.44 | 0.41 | 6.52 | -0.363
12 | GCTGCTAGGTCAGGTTGGTCTGCTAACGGGTACG | 1.17 | 0.795 | -0.237 | 0.627 | -0.557 | 1.4 | 0.225 | 0.854 | -0.545 | 0.295 | 3.08 | 2.35 | -0.411 | -0.998 | 0.673 | 0.505 | -0.437 | 0.971 | 0.182
13 | CGAACTAGGTCAGAACAGGACATTGAAGGATGAT | 1.42 | 1.55 | 0.178 | 0.649 | -0.13 | 3.32 | 5.42 | 4.48 | 1.68 | 3.62 | 7.08 | 7.32 | 2.82 | 2.2 | 1.27 | 1.96 | 0.214 | 1.66 | 0.708
14 | CAAGCTAGGTCAAGAGGTCAAAGTCCGCTTCCCG | 7.28 | 6.35 | 6.45 | 5.81 | 1.58 | 6.2 | 6.82 | 6.77 | 4.04 | 6.31 | 4.26 | 5.5 | 0.198 | -0.534 | 7.12 | 6.25 | 3.16 | 7.58 | 3.04
15 | CGAACTAAGTCATCCAGGACAGTGAATACATTGA | 0.0178 | -0.0444 | 0.135 | -0.252 | -0.311 | 0.0393 | 0.532 | 0.277 | 0.283 | 0.237 | 1.12 | 0.862 | 0.763 | 1.05 | 0.291 | -0.153 | -0.248 | 0.371 | 0.476

— the supplement of paper PMC6555819
